# Test results as given in PubChem BioAssay (EPA / NIEHS).
# Records with an inconclusive call do not appear. The source made the active and inactive calls. How the source made its calls, unless noted: active means hit-call score of the fitted dose curve at least 0.9, where 1 is the maximum; inactive means score below 0.9.
# Key:
# DIO1 (gene 1733) = assay: CCTE_GLTED_hDIO1: CCTE's human Deiodinase 1 (DIO1) Inhibition Assay, Great Lakes Toxicology and Ecology Division (GLTED) Lab (AID 2283987; active means hit-call score of the fitted dose curve at least 0.9, where 1 is the maximum;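 further: isolated human DIO1 enzyme in a cell-free setup rather than cells; enzyme activity read as free iodide liberated from substrate via Sandell-Kolthoff colorimetry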)
# How it was run: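 Inhibition read as reduced iodide release: after 3 h of human DIO1 with chemical, free iodide is quantified colorimetrically (Sandell-Kolthoff cerium/arsenic reaction). Triplicate plates, DMSO baseline.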
# [1] = target: Nucleoli Translocation, AR (gene 367) (UniProt P10275); assay: UPITT_HCI_U2OS_AR_TIF2_Nucleoli_Antagonist: University of Pittsburgh U2OS Androgen Receptor-Transcriptional Intermediary Factor 2 (AR-TIF2) Antagonism High Content Imaging Assay for Nucleoli Translocation (AID 2283997; active means hit-call score of the fitted dose curve at least 0.9, where 1 is the maximum)
# How it was run: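 U2OS cells expressing RFP-tagged human AR and GFP-tagged TIF2 were imaged by high-content fluorescence microscopy for red AR signal in the nucleolar region. Compounds were screened at 20 uM final (0.2% DMSO), with activity fitted relative to DHT as baseline.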
# [2] = target: Nucleoli Translocation, AR (gene 367) (UniProt P10275); assay: UPITT_HCI_U2OS_AR_TIF2_Nucleoli_Agonist: University of Pittsburgh U2OS Androgen Receptor-Transcriptional Intermediary Factor 2 (AR-TIF2) Agonism High Content Imaging Assay for Nucleoli Translocation (AID 2283998; active means hit-call score of the fitted dose curve at least 0.9, where 1 is the maximum)
# How it was run: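 Nucleolar translocation of AR-RFP, with TIF2-GFP coexpressed in human osteosarcoma U2OS, imaged by high-content fluorescence. Compounds tested singly at 20 uM final, confirmed in triplicate, then titrated 0.195–50 uM final; gain-of-signal relative to DMSO.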
# [3] = target: Ratio of Nucleoli Translocation and Cytoplasm, AR (gene 367) (UniProt P10275); assay: UPITT_HCI_U2OS_AR_TIF2_Nucleoli_Cytoplasm_Ratio_Agonist: University of Pittsburgh U2OS Androgen Receptor-Transcriptional Intermediary Factor 2 (AR-TIF2) Agonism High Content Imaging Assay for Ratio of Nucleoli Translocation and Cytoplasm (AID 2284000; active means hit-call score of the fitted dose curve at least 0.9, where 1 is the maximum;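 further: hits raise the red nucleolar to cytoplasm ratio above vehicle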)
# How it was run: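 U2OS cells expressing RFP-tagged human AR and GFP-tagged TIF2 were imaged by high-content fluorescence microscopy. The endpoint is the ratio of nucleolar to cytoplasmic red fluorescence, fitted for gain of signal relative to DMSO. Concentration-response spanned 0.195 to 50 uM final (0.5% DMSO).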
# [4] = CCTE_Simmons_MITO_basal_resp_rate: CCTE's HepG2 Seahorse XF Respirometric Screening Assay at Basal Respiratory State, Simmons Lab (AID 2284001); conditions: actives raise or lower the signal
# How it was run: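 HepG2 cells were given test chemicals at 7 concentrations, 125 nM to 100 uM final, and oxygen consumption rate was read every 6 min (3 min mix, 3 min measure) over 72 min. Basal-phase OCR was fitted bidirectionally against DMSO.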
# [5] = CCTE_Simmons_MITO_max_resp_rate: CCTE's HepG2 Seahorse XF Respirometric Screening Assay at Maximal Respiratory State [uncoupled], Simmons Lab (AID 2284002); conditions: actives raise or lower the signal
# How it was run: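 Maximal (FCCP-uncoupled) respiration rate in HepG2, from Seahorse kinetic OCR over 72 min at 6 min cycles. Compounds at 125 nM–100 uM final, 7 points, three biological replicates; both directions fit relative to DMSO.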
# [6] = CCTE_Simmons_MITO_inhib_resp_rate: CCTE's HepG2 Seahorse XF Respirometric Screening Assay at Inhibited Respiratory State [full ETC block], Simmons Lab (AID 2284006); conditions: actives raise or lower the signal
# How it was run: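 Compound injected onto HepG2 cells (125 nM–100 uM final, 7 points); FCCP then rotenone/antimycin A added. Oxygen consumption read every 6 min (3 min mix, 3 min measure) for 72 min. Inhibited-state OCR fitted against DMSO.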
# [7] = CCTE_Simmons_MITO_viability: CellTiter-Glo Viability Assessment for CCTE's HepG2 Seahorse XF Respirometric Screening Assay [post-hoc], Simmons Lab (AID 2284007; active means hit-call score of the fitted dose curve at least 0.9, where 1 is the maximum;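 on AC50: cells exposed to chemical for 90 min before the ATP read; actives lower ATP signal relative to DMSO baseline meaning reduced viability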)
# How it was run: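 After the Seahorse oxygen-consumption sequence (basal, FCCP, rotenone/antimycin A; 72 min total), HepG2 viability was scored as ATP content by bioluminescence. Chemicals ran at seven concentrations up to 100 uM final for 90 min.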
# [8] = CCTE_Shafer_MEA_acute_spike_number: CCTE's Neural Acute Assay for Total Number of Spikes, Shafer Lab (AID 2284008);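 on AC50: curve fitted for decrease in spike count so AC50 reflects inhibitors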
# How it was run: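 Total spike count from 40 min recordings before and during compound exposure (0.03-40 uM), given as per-well percent change. Cortical cultures from rat, DIV 13 or 15, 37 C; adaptive detection threshold 8x rms noise.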
# [9] = CCTE_Shafer_MEA_acute_firing_rate_mean: CCTE's Neural Acute Assay for Mean Firing Rate, Shafer Lab (AID 2284009);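 further: analyzed for loss of signal so actives lower firing rate relative to DMSO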
# How it was run: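 Read-out: well-mean spike rate (spikes/recording length/electrodes), % change from 40 min pre-dose baseline to 40 min with compound. Rat cortical cultures, DIV 13 or 15, 37 C; 0.03-40 uM; DMSO as negative control.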
# Chain of Nucleoli Translocation, AR (gene 367) (P10275 whole entry, looked up): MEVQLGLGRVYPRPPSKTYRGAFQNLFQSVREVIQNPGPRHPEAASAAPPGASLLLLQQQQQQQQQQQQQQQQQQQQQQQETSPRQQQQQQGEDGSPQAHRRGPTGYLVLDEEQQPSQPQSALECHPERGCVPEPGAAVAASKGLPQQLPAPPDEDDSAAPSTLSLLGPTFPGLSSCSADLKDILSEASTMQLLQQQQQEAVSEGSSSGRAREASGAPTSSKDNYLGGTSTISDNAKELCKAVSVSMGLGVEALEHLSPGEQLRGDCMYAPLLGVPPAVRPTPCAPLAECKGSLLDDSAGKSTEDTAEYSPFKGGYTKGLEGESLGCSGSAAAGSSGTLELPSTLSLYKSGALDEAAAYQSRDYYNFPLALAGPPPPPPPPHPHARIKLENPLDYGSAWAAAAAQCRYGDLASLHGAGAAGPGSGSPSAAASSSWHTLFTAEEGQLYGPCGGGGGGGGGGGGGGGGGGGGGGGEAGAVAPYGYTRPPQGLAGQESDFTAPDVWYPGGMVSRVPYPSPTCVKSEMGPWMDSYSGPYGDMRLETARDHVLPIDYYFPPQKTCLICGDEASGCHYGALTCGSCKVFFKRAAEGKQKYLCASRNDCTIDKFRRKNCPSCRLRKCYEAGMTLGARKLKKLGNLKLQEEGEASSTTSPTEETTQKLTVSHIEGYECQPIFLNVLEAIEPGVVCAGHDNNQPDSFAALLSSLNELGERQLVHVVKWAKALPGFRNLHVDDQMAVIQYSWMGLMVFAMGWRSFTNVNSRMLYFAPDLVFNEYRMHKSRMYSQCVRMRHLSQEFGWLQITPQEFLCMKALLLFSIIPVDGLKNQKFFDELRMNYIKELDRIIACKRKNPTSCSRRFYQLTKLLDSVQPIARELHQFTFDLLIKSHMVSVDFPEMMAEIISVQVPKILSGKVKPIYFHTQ
# Chain of Ratio of Nucleoli Translocation and Cytoplasm, AR (gene 367) (P10275 whole entry, looked up): as above
smiles,measurement,setting,value
NCc1cccc(C2CCN(C(=O)c3ccc(C#Cc4ccccc4F)o3)CC2)c1,AC50,DIO1 (gene 1733),88.6 µM (active)
same,AC50,[1],72.7 µM (active)
same,outcome,[2],inactive
same,AC50,[3],50 µM (active)
same,AC50,[4],37.2 µM (active)
same,AC50,[5],61.4 µM (active)
same,outcome,[6],inactive
same,outcome,[7],inactive
same,AC50,[8],9.02 µM (active)
same,AC50,[9],9.02 µM (active)
CCN(CC)C(=O)c1cc(S(=O)(=O)Cc2ccccc2)c(N2CCC(c3ccccc3)CC2)cc1N(CC)CCN(C)C,AC50,DIO1 (gene 1733),40 µM (active)
same,AC50,[8],3.04 µM (active)
same,AC50,[9],3.04 µM (active)
CC/C(=C(/CC)c1ccc(O)cc1)c1ccc(O)cc1,AC50,[4],8.17 µM (active)
same,AC50,[5],11.3 µM (active)
same,AC50,[6],6.72 µM (active)
same,AC50,[7],12 µM (active)
same,AC50,[8],8.49 µM (active)
same,AC50,[9],8.49 µM (active)
Cc1cc2c(cc1C(F)(F)F)N(C(=O)Nc1ccc(Oc3cccnc3C)nc1)CC2,outcome,[4],inactive
same,AC50,[5],10.9 µM (active)
same,outcome,[6],inactive
same,outcome,[7],inactive
same,outcome,[8],inactive
same,outcome,[9],inactive
O=C1c2ccccc2C(=O)N1CCc1noc(-c2ccc(CN3CCCCCC3)s2)n1,AC50,[4],57.5 µM (active)
same,AC50,[5],39.8 µM (active)
same,outcome,[6],inactive
same,outcome,[7],inactive
CO[C@H]1/C=C/O[C@@]2(C)Oc3c(C)c(O)c4c(O)c(c(/C=N/N5CCN(C)CC5)c(O)c4c3C2=O)NC(=O)/C(C)=C\C=C\[C@H](C)[C@H](O)[C@@H](C)[C@@H](O)[C@@H](C)[C@H](OC(C)=O)[C@@H]1C,outcome,[8],inactive
same,outcome,[9],inactive
CC(C)(O)c1ccc(CNC(=O)c2cccnc2Oc2ccc3nonc3c2)cc1,outcome,[4],inactive
same,outcome,[5],inactive
same,outcome,[6],inactive
same,outcome,[7],inactive
CN1C(=O)N(c2ccccc2Br)Cc2cnc(Nc3ccc4c(c3)OCC(CO)O4)nc21 (stereo unspecified),AC50,[4],35.1 µM (active)
same,AC50,[5],50 µM (active)
same,outcome,[6],inactive
same,AC50,[7],33.7 µM (active)
Cc1cn([C@H]2C[C@H](N=[N+]=[N-])[C@@H](CO)O2)c(=O)[nH]c1=O,outcome,[8],inactive
same,outcome,[9],inactive
O=C(O)Cc1cc(I)c(Oc2ccc(O)c(I)c2)c(I)c1,AC50,[4],27 µM (active)
same,AC50,[5],50 µM (active)
same,outcome,[6],inactive
same,outcome,[7],inactive
Clc1ccccc1C(c1ccccc1)(c1ccccc1)n1ccnc1,AC50,[8],5.01 µM (active)
same,AC50,[9],5.03 µM (active)
CC[C@@H]1C[C@H](N(Cc2cc(C(F)(F)F)cc(C(F)(F)F)c2)C(C)=O)c2cc(C(F)(F)F)ccc2N1C(=O)OC(C)C,outcome,[8],inactive
same,outcome,[9],inactive
COc1cccc([C@H](O)C2CCN(CCc3ccc(F)cc3)CC2)c1OC,AC50,[8],2.87 µM (active)
same,AC50,[9],2.87 µM (active)
